Many of the other results were omitted from the sample, so hits are more common in it than they were.
Pf Dd2 inh – inhibitors of Plasmodium falciparum Dd2 growth; P. falciparum Dd2 growth, SYBR Green, 72 h; Potency, µM (series often up to 28.9 µM), for the others: top-dose activity, negative = inhibition, usual class: inhibitors; actives 4.3% (n = 120,000); AID 1347417; active = well fitted inhibition curve with a large enough effect;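 note: plate controls were DMSO vehicle for no effect and reference drug for full effect; nearly all actives have a fitted effect of over 65% in size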
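Readout: SYBR Green fluorescence, 485 nm excitation, 535 nm emission, after ~16 h lysis at 37C. Before that, Dd2-infected red cells (2.5% hematocrit) grew 72 h with compound, 29 uM top final concentration.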
* = called active by the depositor; i = inactive; [ ] = remark or other dose. Potency is the fitted concentration of half-maximal effect.

SMILES	Pf Dd2 inh
Cc1ccc(C(=O)Nc2ccc3c(N4CCOCC4)ncnc3c2)cc1C	11µM*
CC(C)c1nc2c(c(-c3ccc(Cl)cc3)n1)CCN([S+](=O)([O-])c1ccccc1)CC2	11µM*
CCCCNC(=O)c1ccc2c(c1)N(CC)C(=O)c1ccccc1S2	1%
Cn1nccc1C(=O)NCC(=O)N1CCCCCNC(=O)CC1c1ccccc1 (stereo not drawn)	31%
CCOc1ccc(-c2cccc(NS(=O)(=O)c3ccc(F)cc3F)c2)nn1	59%[0.594 µM]
O=C(C1CC1)N1CCCC(c2nn(-c3ccccc3)c(=O)[nH]2)C1 (stereo not drawn)	-18%[44.1 µM]
Cc1nc(CN2C(=O)OC3(CCN(C(=O)c4scnc4C)CC3)C2(C)c2ccccc2)cs1 (stereo not drawn)	i
CCN(C(=O)c1cc2c(=O)oc3ccc(C)cc3c2s1)c1cc(OC)ccc1OC	1%
CCOc1ccc(C(=O)c2cn(Cc3ccccc3OC)c3cc4c(cc3c2=O)OCCO4)cc1	-13%
CN(C(=O)c1ccccc1)C1CCCc2ccccc21 (stereo not drawn)	i
COc1ccc(OC2CN([S+](=O)([O-])c3ccccc3)C2)cc1	i
Cn1ncc2c(NCc3noc(-c4cccs4)n3)nc(C(C)(C)C)nc21	i
CC(C)OCCCNC(=O)c1ccc2c(c1)N(Cc1c(F)cccc1Cl)C(=O)c1ccccc1S2	-13%
CCc1ccccc1OCC(=O)c1ccc2c(c1)N(CCCC(=O)N1CCOCC1)C(=O)CO2	i
CCc1ccc(N2CC(c3noc(-c4cccc(OC)c4OC)n3)CC2=O)cc1 (stereo not drawn)	-4%
NCCCC(=O)N1CCCC2(Cc3ccccc3CN2C(=O)Cc2cccc(Cl)c2)C1 (stereo not drawn)	-26%
CC(C)CCN1C(=O)CC[C@]2(C(=O)NC3CC3)CCCC[C@@H]12	25%
Cc1ccc(CSc2nc3ccncc3n2Cc2nc(-c3ccc(Cl)cc3)oc2C)cc1	5%
O=C(c1ccccc1)N1CCC2(CC1)COc1ccccc1[S+](=O)([O-])N2	13%
CN(C)c1ccc(NC(=O)Cn2cc(S(=O)(=O)Cc3ccccc3Cl)c3ccccc32)cc1	7.9µM*
Cc1ccc(CNC(=O)c2ccc(NC(=O)c3cc4c(=O)[nH]c(C)cn4n3)cc2)cc1	4µM*
COc1cccc(C(=O)N2CCCC(c3nn(-c4ccc(Cl)cc4)c(=O)[nH]3)C2)c1 (stereo not drawn)	-21%
CC(C)NC(=O)NC[C@H]1O[C@@H]2C[C@@H](CC(=O)N3CCOCC3)O[C@@H]2[C@@H]1O	30%[44.1 µM]
COC1C(=O)N(C2CCN(C(=O)CCc3c[nH]c4ccccc34)CC2)C12CCOCC2 (stereo not drawn)	-11%
COC(=O)c1ccc2c(c1)N(Cc1ccc(F)cc1)C(=O)c1ccccc1S2	5%
SMILES	Pf Dd2 inh
CC(C)(C)c1ccc(C(=O)Nc2ccc(NC(=O)c3ccc(Cl)c(Cl)c3)cc2)cc1	11%
CCCNC(=O)O[C@@H]1CC[C@]2(C)C(CC[C@@H](O)[C@H]2CC(=O)NCc2ccc3c(c2)OCO3)[C@]1(C)CO (stereo partly drawn)	-18%
CC1CCc2c(sc(NC(=O)C3c4ccccc4Oc4ccccc43)c2C(=O)OC(C)C)C1 (stereo not drawn)	0%
Cc1ccc(NC(=O)N2CCC(Oc3ncccc3C(=O)N3CCOCC3)C2)c(C)c1 (stereo not drawn)	6%
O=C(c1ccc(F)cc1F)N1CCCN(c2cc(-c3ccccc3)[nH]n2)CC1	i
COCc1nc(CCNC(=O)C2CCN(S(=O)(=O)N3CCC(C)CC3)CC2)no1	-8%
CCOC(=O)c1[nH]c2c(c1Cc1ccccc1OC)C(=O)CC(c1ccccc1)C2 (stereo not drawn)	11µM*
O=C1Nc2ccccc2OCC12CCN([S+](=O)([O-])c1ccccc1)CC2	9%
COc1cc(-c2onc(C)c2C(=O)NCCC(c2ccccc2)c2ccccc2)cc(OC)c1OC	11µM*
Cc1ccc(N(CC(=O)NCc2ccc(F)cc2)S(=O)(=O)c2c(C)nn(C)c2C)cc1	0%
CN(C(=O)Cc1c[nH]c2ccccc12)C1CCc2nn(CC3CC3)c(=O)n2CC1 (stereo not drawn)	-21%
CN1CC(=O)N(C2CCNCC2)Cc2c(NC3CCCCCC3)ncnc21	-8%
CCc1ccc(Oc2c(C(F)(F)F)oc3c(CN4CCN(CC)CC4)c(O)ccc3c2=O)cc1	0.1µM*
O=C(N1CCN(C/C=C/c2ccccc2)CC1)C12CNCC1CNC2 (stereo not drawn)	-22%
CNC(=O)[C@@H]1CN(C(=O)c2cncn2C)C[C@H]1COC	-19%
CN(C)c1ccc(C(=O)N2CCN3C(=O)N(CC(N)=O)C(=O)[C@@H]3C2)cc1	-12%[44.1 µM]
COc1ccc(-c2cc(-c3cccc(NC(C)=O)c3)cn3cncc23)cn1	2µM*
O=C(C1CCc2ncc(-c3ccsc3)n2C1)N1CCN(c2ccccn2)CC1 (stereo not drawn)	i
CC(C)NC(=O)C1c2ccccc2C(=O)N(Cc2ccco2)C12CCCC2 (stereo not drawn)	-21%
Cc1ccc(C(C)C)c(OCC(=O)Nc2cc(-c3nc4ccccc4[nH]3)ccc2C)c1	6.3µM*
O=C1NCCCCCCN(Cc2ccncc2)[C@@H]2CN(S(=O)(=O)c3ccc4c(c3)CCC4)CC[C@H]12	2.8µM*
N#Cc1ccccc1CN1CCNc2nc(CNCc3ccc4c(c3)OCO4)n(Cc3ccccc3)c2C1=O	6.3µM*
CC(C)CN1CCN(C(=O)C2CCCN(S(=O)(=O)c3cn(C)cn3)CCC(=O)NCC2)CC1 (stereo not drawn)	9%
O=C(c1ccc[n+]([O-])c1)N1CCOC(CC(c2ccccc2)c2ccccc2)C1 (stereo not drawn)	-23%
COc1ccc(CC(=O)Nc2sc3c(c2C(=O)Nc2c(C)cccc2C)CCCCC3)cc1	9%
SMILES	Pf Dd2 inh
COc1ccc(CCC(=O)N2CCCN(C)c3ccccc32)cc1	-15%
COc1cccc(CN2CCc3nc(C(=O)Nc4cccnc4)oc3CC2)c1	-3%[44.1 µM]
CN1CCN(c2nc3c(c(=O)[nH]2)CCN(Cc2ccccc2F)CC3)CC1	12%[5.79 µM]
CCOCCOC1CCN(C(=O)c2nn(C)c3ccccc23)CC1	36%
CCNC(=O)N1CCCC1c1noc(CCC(=O)NC(C)C)n1 (stereo not drawn)	36%
CC[C@H]1CN(C(=O)Nc2cccc(OC)c2)CC[C@H]1CC(=O)NCc1ccccc1	13µM*
COc1cc(OC)cc(C(=O)Nc2ccc3nc4c(c(Nc5ccc(OC)c(OC)c5)c3c2)CCCC4)c1	0%
OC1(CN2CCN(c3ccc(F)c(Cl)c3)CC2)CCCNC1 (stereo not drawn)	7.9µM*
COc1ccc(N2CCOC3CCN(Cc4cccc(Cl)c4)CC3C2=O)cc1 (stereo not drawn)	i
CCCN(CC1CCOC1)S(=O)(=O)c1cc(F)cc(F)c1 (stereo not drawn)	39%[5.79 µM]
Cc1ccc(C2C=C(c3ccc(Cl)cc3)Nc3nc(NC(=O)c4ccco4)nn32)cc1 (stereo not drawn)	3.5µM*
Cc1nn(-c2ccccc2)c(C)c1[C@@H]1C=C[C@@H](NCc2cccc(C#N)c2)C1	i
COc1ccccc1N1CCCc2ncc(C(=O)N3CCCC[C@@H]3Cc3ccccc3)cc21	4.5µM*
Oc1ccccc1CN(CCN1CCCCC1)CC1CCCN(C2CCCC2)C1 (stereo not drawn)	i
Fc1ccc(Nc2nc(-c3ccccc3)no2)cc1	i
COc1ccccc1NC(=O)Nc1ccc2n(c1=O)C[C@H]1C[C@@H]2CN(C(=O)C(=O)O)C1	20%[44.1 µM]
N#Cc1cccc(C(=O)N2CCC3(CC2)NC(=O)N(Cc2ccccc2Cl)C3=O)c1	i
CCc1nn2c(=O)cc(COC(=O)C(c3ccccc3)c3ccccc3)nc2s1	-2%
N#Cc1ccc(C(=O)N2CCC(n3cc(-c4nc(-c5ccccc5)no4)nn3)C2)cc1 (stereo not drawn)	i
CC(=O)c1cccc(Nc2c3c(nc4nc(-c5cccs5)nn24)CCCC3)c1	11µM*
O=C1CC2CCN(C(=O)c3ccc(C(F)(F)F)cc3)CC2CCN1 (stereo not drawn)	16%
Cn1cnc(S(=O)(=O)N2CCC3(CC2)NCCc2c3[nH]c3ccccc23)c1	-8%

High-throughput results (PubChem)
